Tb PYK inh: inhibitors of Trypanosoma brucei pyruvate kinase. Q57TT1. TbPYK enzyme, Kinase-Glo Plus ATP luminescence, 45 min. Potency, µM (titrated, usually from 76.8 µM), for the others: at the highest dose activity, negative = inhibition, usual class: inhibitors. 410,000 tested, 0.12% active. AID 624173; further: potency means the concentration at half of the fitted maximal effect; on the % scale 0 is the no-effect control and ±100 the full control effect; nearly all actives have a fitted effect of over 50% in size
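Enzyme and substrate buffer are dispensed first and compound is pin-transferred. ADP at 130 uM final then starts the reaction, which runs 45 min at room temperature. Detection reagent is added for 10 min before luminescence is imaged.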
LmPK inhibitor: inhibitors of Leishmania mexicana pyruvate kinase | Q27686 | purified LmPK, Kinase-Glo ATP luminescence, 1 h | Potency, µM (doses to about 57.5 µM), for inactives: at the highest dose activity change, negative = inhibition, most hits filed as inhibitors | 290,000 tested, 0.37% active; further: potency means the concentration at half of the fitted maximal effect; on the % scale 0 is the no-effect control and ±100 the full control effect
Target sequence (Q27686 whole entry, looked up): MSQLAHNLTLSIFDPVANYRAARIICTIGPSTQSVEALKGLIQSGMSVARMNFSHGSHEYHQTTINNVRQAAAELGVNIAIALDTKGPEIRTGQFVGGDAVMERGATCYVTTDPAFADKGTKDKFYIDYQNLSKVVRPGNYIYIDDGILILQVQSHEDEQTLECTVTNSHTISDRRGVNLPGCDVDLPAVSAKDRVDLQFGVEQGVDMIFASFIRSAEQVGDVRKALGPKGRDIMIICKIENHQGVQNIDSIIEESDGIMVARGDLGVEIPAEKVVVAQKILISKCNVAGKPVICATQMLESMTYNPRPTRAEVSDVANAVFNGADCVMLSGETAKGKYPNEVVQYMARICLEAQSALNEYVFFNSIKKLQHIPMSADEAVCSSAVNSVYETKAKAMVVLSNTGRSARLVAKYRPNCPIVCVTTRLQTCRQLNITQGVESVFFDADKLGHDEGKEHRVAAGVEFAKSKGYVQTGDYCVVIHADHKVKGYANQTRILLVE
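Purified LmPK (0.1 nM) with 0.5 mM PEP and 0.1 mM ADP in imidazole buffer pH 7.2 with MgCl2/KCl, 1 h at room temperature. ATP formed was read by luciferase luminescence and normalized to no-enzyme and uninhibited controls.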
Cycloheximide cs: counter-screen hit for Shiga toxin inhibitors, cycloheximide; max response, %; cell reporter, cycloheximide protein synthesis inhibition counterscreen; AID 2314; 300,000 tested, 12% active; in the data active means max response mostly above about 13%, no sharp cut-off; inactive means mostly below about 14%; further: read at 38.3 µM for the half of the compounds with a filed dose; 0% is about no effect
Giardia FBPA inh: inhibitors of Giardia lamblia fructose-1,6-bisphosphate aldolase | Potency, µM (highest dose often 59.6 µM), for inactives: at the highest dose activity, negative = inhibition, most hits filed as inhibitors | AID 2451 | 290,000 tested, 0.71% active | purified Giardia FBPA; further: potency means the concentration at half of the fitted maximal effect; on the % scale 0 is the no-effect control and ±100 the full control effect; nearly all actives have a fitted effect of over 55% in size
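Giardia FBPA (40 nM reagent) was preincubated 10 min at RT with compound (up to 57.5 uM final), then substrate plus GAPDH/TPI/NAD/arsenate coupling system with diaphorase/resazurin was added; resorufin fluorescence (525/598 nm) was read after 20 min.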
RE007 growth inh: less growth of the S. pombe RE007 Vpr strain. S. pombe RE007 Vpr strain, BacTiter-Glo ATP luminescence, 24 h. Potency, µM (titrated, usually from 92.2 µM), for inactives: top-dose activity change, negative = less growth, usual class: inhibitors. 360,000 tested, 0.21% active. AID 651644; active means well fitted falling curve with a large enough effect; inconclusive means small, poorly fitted or top-dose-only effect; inactive means no such curve, though single readings can be large or run the other way; further: potency means the concentration at half of the fitted maximal effect; on the % scale 0 is the no-effect control and ±100 the full control effect; nearly all actives have a fitted effect of over 50% in size
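Fission yeast RE007 carrying one integrated HIV-1 vpr copy, seeded at OD 0.01 in PMG+AL medium with 23 nL pinned compound. Grown 24 h at 30 degrees; viability read by BacTiter-Glo luminescence after 5 min.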
Shiga toxin inh: Shiga toxin inhibition. Vero cells, Shiga toxin protein synthesis inhibition reporter. inhibition, % at 38.7 µM. 290,000 tested, 9.2% active. AID 2315; in the data active means inhibition mostly above about 28%, no sharp cut-off; inactive means mostly below about 43%; further: 0% is about no effect
Active calls of the source: *; ! = repeats disagree; [ ] = another dose, or the depositor's remark. Only a selection was taken, and hits are over-represented in it overall. Unless noted, the call rests on the fitted dose curve; in most records, active means well fitted curve in the direction sought with a large enough effect; inconclusive means small, poorly fitted or top-dose-only effect, or another doubt; inactive means no such curve, though single readings can be large; an effect the other way counts as inactive or inconclusive.

Results for Cc1ccc(S(=O)(=O)NC(=O)c2ccccc2C)cc1 ?
Tb PYK inh: -5.7%; LmPK inhibitor: -0.1%; Cycloheximide cs: -0.8; RE007 growth inh: -2.1%; Shiga toxin inh: 12.8

How did Cc1nc2ccc(NS(=O)(=O)c3ccc(F)c(F)c3)cc2s1 do in these assays?
Tb PYK inh: 2.8%; RE007 growth inh: -7.4%

How did CSc1ccc(/C=N/NC(=O)c2ccc(C)c(C)c2)cc1 do in these assays?
Tb PYK inh: -6.4%; LmPK inhibitor: 5.7%; Cycloheximide cs: 43.7*; Giardia FBPA inh: -7.7%; RE007 growth inh: 3.1%; Shiga toxin inh: 52.2*

Results for Cc1cc(C)cc(NC(=O)C(Cc2ccccc2)NS(=O)(=O)c2ccc3c(c2)CCC(=O)N3)c1 (centres undefined) ?
Tb PYK inh: -4.5%

Results for COCCNC(=S)NN=C1CCC(c2ccccc2)CC1 (centres undefined) ?
Tb PYK inh: -1.6%; LmPK inhibitor: 4.4%; Cycloheximide cs: -1.4; Giardia FBPA inh: inconclusive; RE007 growth inh: 1.8%; Shiga toxin inh: 15.2

How did N/C(=N\OC(=O)c1cccc(F)c1)c1ccccc1 do in these assays?
Tb PYK inh: -24.8%; LmPK inhibitor: 15.8µM*; Cycloheximide cs: 88.3*; Giardia FBPA inh: -0.8%; RE007 growth inh: -28.2%; Shiga toxin inh: 92.5*

Results for OCc1cc(Br)ccc1OCc1nc2ccccc2s1 ?
Tb PYK inh: -7.1%; LmPK inhibitor: -0.2%; Cycloheximide cs: 45.5*; Giardia FBPA inh: 8.0%; RE007 growth inh: 2.4%; Shiga toxin inh: 82.2*

Results for O=C(c1ccc(-c2cc(O)c3ncccc3c2)cc1)N1CCNCC1 ?
Tb PYK inh: 1.7%

What do the screens show for `C=CCN1C(=O)c2ccc(C(=O)OCC(=O)N3CCN(c4ccccc4)CC3)cc2C1=O`?
Tb PYK inh: -10.0%; RE007 growth inh: 2.0%

Results for C(=C\c1nc(-c2cccnc2)no1)/c1ccccc1 ?
Tb PYK inh: -3.7%; LmPK inhibitor: 9.0%; Cycloheximide cs: 7.9; Giardia FBPA inh: inconclusive; RE007 growth inh: -6.5%; Shiga toxin inh: 12.7

What do the screens show for `O=C1CC(N2CCc3ccccc32)C(=O)N1c1ccccc1` (centres undefined)?
Tb PYK inh: -6.0%; LmPK inhibitor: -1.5%; Cycloheximide cs: 32.6; Giardia FBPA inh: -1.4%; RE007 growth inh: -13.9%; Shiga toxin inh: 72.7*

What do the screens show for `COc1cccc(-c2noc(-c3ccc(Cl)nc3)n2)c1`?
Tb PYK inh: 1.8%; LmPK inhibitor: 4.2%; Cycloheximide cs: 30.1*; Giardia FBPA inh: 2.0%; RE007 growth inh: 6.4%; Shiga toxin inh: 83.4*

What do the screens show for `CCN1/C(=C/C(=O)c2ccco2)Sc2ccccc21`?
Tb PYK inh: 2.8%; LmPK inhibitor: -2.2%; Cycloheximide cs: 24.4*; Giardia FBPA inh: inconclusive; RE007 growth inh: -23.8%; Shiga toxin inh: 65.1

How did CCCCN1C(=O)/C(=C/C=C2/CC(C)(C)CN2C)SC1=S do in these assays?
Tb PYK inh: -14.8%; LmPK inhibitor: -1.0%; Cycloheximide cs: 30.5*; Giardia FBPA inh: -9.9%; RE007 growth inh: 24.6%; Shiga toxin inh: 31.6

How did Cc1ccc(C(=O)Nc2ccccc2C(N)=O)o1 do in these assays?
Tb PYK inh: -1.5%; LmPK inhibitor: -13.9%; Cycloheximide cs: 36.9*; Giardia FBPA inh: 4.1%; RE007 growth inh: -9.3%; Shiga toxin inh: 105.5*

Results for CCOc1ccccc1-c1noc(CCCC(=O)Nc2cccc(C(F)(F)F)c2)n1 ?
Tb PYK inh: 0.0%

How did CC(=O)N1CCC(C(=O)Nc2ccc3c(c2)CCC3)CC1 do in these assays?
Tb PYK inh: -1.3%; LmPK inhibitor: -2.9%; Cycloheximide cs: -2.8; RE007 growth inh: -5.0%; Shiga toxin inh: -16.3

What do the screens show for `COc1cccc(/C=C2\N=C(C3CCCCC3)OC2=O)c1OC`?
Tb PYK inh: 0.4%; LmPK inhibitor: 8.3%; Cycloheximide cs: 52.5*; Giardia FBPA inh: 4.1%; RE007 growth inh: -9.2%; Shiga toxin inh: 13.4

Results for CCc1nc2ccc(C(=O)NCCc3ccco3)cc2nc1CC ?
Tb PYK inh: -6.4%; LmPK inhibitor: 4.2%; Cycloheximide cs: 44.7*; Giardia FBPA inh: -2.1%; RE007 growth inh: 13.2%; Shiga toxin inh: 64.8*

Results for CN(c1cccc(NC(=O)CCSc2ccccc2)c1)S(C)(=O)=O ?
Tb PYK inh: -5.7%; LmPK inhibitor: 0.6%; Cycloheximide cs: 37.6*; Giardia FBPA inh: -2.2%; RE007 growth inh: 17.0%; Shiga toxin inh: 34.8*

Results for N/C(=N\OC(=O)c1cccs1)c1cccnc1 ?
Tb PYK inh: 1.4%; LmPK inhibitor: -18.9%; Cycloheximide cs: 39.9*; Giardia FBPA inh: 2.6%; RE007 growth inh: -4.4%; Shiga toxin inh: 42.8*

What do the screens show for `CC1=C/C(=C(/c2cc(C)c(O)c(Br)c2)c2ccccc2S(=O)(=O)O)C=C(Br)C1=O`?
Tb PYK inh: inconclusive; LmPK inhibitor: 20µM*; Cycloheximide cs: -9.5; Giardia FBPA inh: -22.2%; RE007 growth inh: inconclusive; Shiga toxin inh: -5.4

Results for O=C(Nc1nccs1)c1sc2cc(Cl)ccc2c1Cl ?
Tb PYK inh: -10.8%; LmPK inhibitor: -0.4%; Cycloheximide cs: 38.5*; Giardia FBPA inh: 4.8%; RE007 growth inh: 0.0%; Shiga toxin inh: 63.1*

Results for O=C(CCSCc1cccc(Cl)c1)NCc1ccccc1Cl ?
Tb PYK inh: 0.0%

How did CC(=O)c1cccc(NC(=S)NC(=O)c2cccc(Cl)c2)c1 do in these assays?
Tb PYK inh: -7.4%; LmPK inhibitor: -0.1%; Cycloheximide cs: 30.1*; Giardia FBPA inh: inconclusive; RE007 growth inh: 23.0%; Shiga toxin inh: active

How did COc1cccc(CNC(=O)c2ccc3c(c2)N(Cc2ccc(F)cc2Cl)C(=O)c2ccccc2S3)c1 do in these assays?
Tb PYK inh: 2.8%; Cycloheximide cs: -7.2; Shiga toxin inh: -2.3

How did Fc1ccc(CNC(=S)Nc2cccc(C(F)(F)F)c2)cc1 do in these assays?
Tb PYK inh: -4.1%; LmPK inhibitor: 5.3%; Cycloheximide cs: 13.4*; Giardia FBPA inh: 2.4%; RE007 growth inh: 11.4%; Shiga toxin inh: 18.0

What do the screens show for `CCOC(=O)C1CCN(C(=O)C2CCN(c3nnc(C)c4c(C)n(-c5ccccc5)nc34)CC2)CC1`?
Tb PYK inh: 1.3%

How did CCOc1ccccc1C(=O)N/N=C/c1c[nH]c2ccccc12 do in these assays?
Tb PYK inh: -1.5%; LmPK inhibitor: -2.2%[11.5 µM]; Cycloheximide cs: 17.3; Giardia FBPA inh: -5.4%; RE007 growth inh: 0.5%; Shiga toxin inh: 17.0

Screens: PubChem BioAssay, National Center for Advancing Translational Sciences (NCATS)
